Screening data deposited in PubChem by several laboratories.
In the library only some 5.4% were active in any assay of this set; here they are far more common.
ALR inh = inhibitors of human sulfhydryl oxidase ALR; P55789; purified ALR, DTT oxidation, H2O2 HRP-luminol luminescence; inhibition, % (no concentration beside the values); 3.8% of 290,000 active;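 active means mean replicate inhibition above about 79%, with every replicate also reaching it, limit read from the data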
Target sequence (P55789 whole entry, looked up): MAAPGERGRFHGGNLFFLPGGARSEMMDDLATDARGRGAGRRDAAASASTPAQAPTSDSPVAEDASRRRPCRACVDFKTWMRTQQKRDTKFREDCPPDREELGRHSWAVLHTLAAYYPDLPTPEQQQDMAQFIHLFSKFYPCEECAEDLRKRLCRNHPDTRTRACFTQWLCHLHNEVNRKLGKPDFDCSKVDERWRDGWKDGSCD
SMARCA2 activ = SMARCA2 function activation, primary screen; activation, % at 9.1 µM; MG213 cells, MMTV-luciferase reporter, dexamethasone, overnight; 1% of 370,000 active; AID 652017; in the data active means activation above about 7.8%;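 further: 0% = vehicle wells and 100% = reference activator wells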
beta cell repl = MIN6 beta-cell proliferation induction; proliferation, % at 10 µM; MIN6 cells proliferation, ATPlite luminescence, 48 h; cells starved in 0.2% serum; 100% = growth in 10% serum; 0.29% of 330,000 active;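 active means compounds whose signal lies at least 3.5 SD above the mean of all wells on their plate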;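 further: 0% = DMSO-treated cells in low-serum medium and 100% = 10% serum control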
JMJD2C inh = human JMJD2C demethylase inhibition; Q9H3R0; GST-JMJD2C(1-420) H3K9me3 demethylation, DELFIA europium; inhibition, % at 2.35 µM; 0.069% of 330,000 active; AID 2099;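 active means more than half of a compound's replicate wells show inhibition beyond 50%, single wells judged on their own value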;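 further: signal counts dimethyl H3K9 product captured on neutravidin plate; 0% = median of DMSO wells and 100% = 0.3 times that DMSO median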
Target sequence (Q9H3R0 1-420 limits assumed): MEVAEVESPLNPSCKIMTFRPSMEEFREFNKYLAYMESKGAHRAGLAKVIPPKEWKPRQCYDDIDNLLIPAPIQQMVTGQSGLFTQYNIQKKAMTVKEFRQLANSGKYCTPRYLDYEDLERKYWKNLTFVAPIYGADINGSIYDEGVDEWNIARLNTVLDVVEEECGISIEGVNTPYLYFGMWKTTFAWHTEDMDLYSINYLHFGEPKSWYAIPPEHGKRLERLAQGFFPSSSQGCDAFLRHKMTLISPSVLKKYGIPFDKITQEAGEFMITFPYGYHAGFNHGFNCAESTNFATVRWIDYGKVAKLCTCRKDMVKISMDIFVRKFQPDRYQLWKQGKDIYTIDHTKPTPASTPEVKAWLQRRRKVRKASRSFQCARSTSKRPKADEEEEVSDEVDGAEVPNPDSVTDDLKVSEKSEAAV
Granule exo inh = lytic granule exocytosis inhibition; TALL-104 LAMP-1 surface exposure, flow cytometry; cells stimulated with thapsigargin and PMA; inhibition, % at 10 µM; 0.66% of 360,000 active; AID 651702;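 active means inhibition above about 55%, limit read from the data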
M18AAP inhibitor = blocks P. falciparum M18 aspartyl aminopeptidase; inhibition, % at 7.35 µM; AID 1822; recombinant PfM18AAP, H-Glu-NHMec fluorogenic cleavage; 1.2% of 290,000 active;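 active means inhibition above the campaign mean inhibition over all tested compounds plus 3 SD, cut at about 28% in these data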;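 further: 0% = plate median of test compound wells and 100% = 2 mM ZnCl2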
* hit, by the source's call; nt = no result given; ! = not confirmed by another sample.

SMILES	ALR inh	SMARCA2 activ	beta cell repl	JMJD2C inh	Granule exo inh	M18AAP inhibitor
Cc1ccc(CN(C)C(=O)COC(=O)CSc2ccc([N+](=O)[O-])cc2)cc1	-14	3	4	1	10	nt
O=C(N/N=C/c1ccncc1)c1cccs1	-4	nt	-3	-2	1	-5
Cc1cc(C)nc(N2C(=O)CC(C(=O)O)NC2=NCCc2c[nH]c3ccccc23)n1 (configuration not stated)	-13	-6	-1	-12	-3	1
O=C1CS/C(=N/N=C2C3CC4CC(C3)CC2C4)N1	-1	2	2	2	-6	9
CCCCNS(=O)(=O)CC1NCc2ccccc21 (configuration not stated)	nt	0	nt	nt	nt	nt
c1ccc(-c2nnc3sc(C4CCCCC4)nn23)cc1	nt	0	nt	nt	nt	nt
Cc1ccc(O)c(CCc2ccc(O)cc2)n1	94*	1	-2	-2	-3	-1
CCCC(=O)N1CCC[C@]2(CC[C@@H](CCC#N)O2)C1	nt	-1	nt	nt	nt	nt
CC1=CC2=NC(=O)/C(=C/c3coc4ccc(Cl)cc4c3=O)C(=N)N2O1	97*	-2	-4	6	-1	-3
Cc1nnc(NC(=O)CSc2nc3[nH]ncc3c(=O)[nH]2)s1	36	0	-4	0	-2	18
COc1ccc(CNC(=O)c2cccc3c(-c4cnn(C)c4)coc23)cc1OC	nt	-3	nt	nt	0	nt
CCc1ccc(CCC(=O)Nc2ccc(Cl)cc2)o1	78*	1	-1	9	0	0
O=C(NCCc1ccccc1)OCc1cn(Cc2ccc(F)c(F)c2)nn1	nt	-2	nt	nt	nt	nt
CC(C)=CCC/C(C)=C/CN1C(=O)N(c2ccc(F)cc2)[C@H]2C[C@@H](c3ccccc3)[C@@H](C)[C@@H](C(=O)N3CCOCC3)C[C@H]21	nt	-8	nt	nt	nt	nt
N#C/C(=N\Nc1ccc(F)cc1)C(=N)N1CCCCC1	64	7.8*	-2	3	1	-11
O=C(Nc1ccon1)c1ccc(F)c(S(=O)(=O)N2CCCCC2)c1	-17	-3	-1	-9	-2	4
CCCCC(=O)NC(=S)Nc1cc(C(=O)O)ccc1OC	-1	0	-4	5	-4	3
CC(C)CC(NC(=O)c1ccccc1)C(=O)OCC(=O)Nc1ccc(Br)cn1 (configuration not stated)	99*	-2	2	7	-2	8
Cn1cnc([N+](=O)[O-])c1Sc1nc2ccccc2[nH]1	99*	3	-5	6	-3	3
CCOC(=O)C1(C)NC(c2cccs2)C2C(=O)N(c3ccc(OC)cc3)C(=O)C21 (configuration not stated)	-10	1	0	55*	-2	-19
Cn1c(SCC(=O)NCc2ccc(F)cc2)ncc(C(=O)Nc2ccccc2)c1=O	-2	1	-6	-3	-11	nt
O=C(Nc1cccc(Br)c1)OC1CC2CC1[C@H]1CCCCN1C2 (some centres not stated)	nt	-3	nt	nt	nt	nt
CCCCCCCCN1C(=O)[C@@H](CC(=O)NCCC(C)C)C[C@@]2(C(=O)OC)C1=C[C@H](C1CCCC1)O[C@@H]2C	nt	-1	nt	nt	nt	nt
NC(=O)c1c(NC(=O)CSc2nnc(Cc3ccccc3)n2Cc2ccco2)sc2c1CCC2	87*	-2	-2	4	13	-1
CCOC(=O)C(C(C)=O)c1c(Br)c(O)c(O)c2c(C(=O)c3ccc(C)cc3)coc12 (configuration not stated)	-7	-8	-6	-32	-1	47*
SMILES	ALR inh	SMARCA2 activ	beta cell repl	JMJD2C inh	Granule exo inh	M18AAP inhibitor
CCN(CC)c1ccc(NC(=O)c2ccccc2F)cc1	99*	6	-3	-5	-3	10
CCc1nc2c(OCc3ccc(C(F)(F)F)cc3)cccn2c1N(C)C(=O)C1CC1	nt	0	nt	nt	7	nt
O=C(O)[C@H](Cc1ccccc1)NC(=O)N1CCN(c2ccc(F)cc2)CC1	98*	-4	1	-6	-7	4
O=C(NCc1ccc(C(=O)N2CCCN(Cc3ccccc3)CC2)cc1)c1cccc(Br)c1	nt	-6	nt	nt	nt	nt
COc1ccc(CCC(=O)NNC(=O)Nc2ccc(OC)c(OC)c2)cc1	-18	-1	5	4	4	-1
Cc1ccc(C)c(NC(NC(=O)c2cccnc2)C(Cl)(Cl)Cl)c1 (configuration not stated)	-9	-1	-1	6	-3	2
Cc1cc(Cl)ccc1OCC(=O)n1cc(C(=O)c2cc(Cl)ccc2O)cn1	3	nt	2	6	nt	30*
COc1ccc(-c2nc(CN3CCC(C(=O)NC4CCCC4)CC3)c(C)o2)cc1OC	-6	-2	-3	-63	-1	-8
COc1cccc(CNC(=O)C2=Cc3cccc(OC)c3OC2)c1	96*	-4	0	19	-2	1
Clc1ccc([C@H]2OC[C@@]3(CNCCN4CCOCC4)CS[C@H](c4ccc(Cl)cc4)N23)cc1	nt	-3	nt	nt	nt	nt
COc1cccc(NC(=S)/C(=C(\[O-])c2ccc([N+](=O)[O-])cc2)[n+]2ccccc2)c1	99*	-3	-4	-4	0	-5
N#C/C(=N/Nc1ccc(OC(F)(F)F)cc1)C(N)=S	57	-7	-4	-8	12	2
CCN(C(=O)CN(C)Cc1c(F)cccc1Cl)c1c(N)n(Cc2ccccc2)c(=O)[nH]c1=O	-15	-1	0	0	-1	0
COc1ccc(CS(=O)(=O)/C(Cl)=C(/Cl)C(=O)Nc2ccc(OC)nc2)cc1	98*	nt	-4	18	84*	-29
O=C(NCCc1c[nH]c2ccccc12)OCc1cn(Cc2cc(F)cc(F)c2)nn1	nt	-2	nt	nt	nt	nt
Nc1ccc(Cl)cc1/C(=N/O)c1ccccc1	97*	-3	1	-10	0	-2
Cc1ccc2nc(-c3ccc(NC(=O)CN4C(=O)c5ccccc5C4=O)cc3)sc2c1	nt	16*	0	6	-1	-5
O=C(CSc1nc(O)cc(=O)[nH]1)Nc1ccc2c(c1)CCC2	99*	-4	1	nt	-1	9
CCOC(=O)CNC(=O)CN1CCCN(S(=O)(=O)c2ccc(Br)s2)CC1	-2	-1	-3	nt	-2	0
COc1cccc(CNC(=O)[C@H]2CCCN2C(=O)[C@H]2CCCN2C(=O)c2ccc(Cl)cc2)c1	nt	-1	nt	nt	nt	nt
CCOc1ccccc1N1CCN(Cc2cc3c(cc2[N+](=O)[O-])OCO3)CC1	5	-4	-3	-20	1	6
COC(=O)NCC(c1ccco1)N1CCN(c2ccc(OC)cc2)CC1 (configuration not stated)	89*	-6	0	0	2	-4
CCOC(=O)/C(C#N)=C\c1ccc(O)c(OC)c1	99*	-4	-1	-20	-5	5
COCC1CN(CCc2ccc(F)cc2)S(=O)(=O)c2c(F)cccc2O1 (configuration not stated)	nt	-2	nt	nt	nt	nt
CCc1ccc2[nH]c(=O)c(CN(CCN(C)C)C(=O)Nc3ccccc3OC)cc2c1	-8	0	-3	91	-4	-6
COc1ccc2c(c1)N(C)/C(=C/c1cccc[n+]1C)S2	97*	-3	-7	-4	4	6
CC(=O)Nc1ccc(CNc2nc(NC(C)C)nc3cc(-c4ccccc4)sc23)cc1	nt	-10	nt	nt	46	nt
